Experimental data reported in PubChem BioAssay AID1377 (University of Pittsburgh Molecular Library Screening Center, 2008).
Out of some 220,000 compounds screened, about 830 (0.38%) were called active. The sample holds actives, similar compounds and a random draw of the others, so the mix is not that of the screen. Values without a mark were called inactive.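 The calls were made as follows: active = activation, scaled between plate controls, above about 75% (limit read from the data); inactive = activation under that limit.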

Test: inhibitors of zVAD-triggered necroptosis, primary screen, L929 cells (AID 1377);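 also: 0% = zVAD with DMSO and 100% = DMSO alone without zVAD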
Conditions: ATP luminescence, 24 h, at 10 µM, active compounds read high; with zVAD 60 µM unless noted

In order of rising viability rescue:
1. O=C(Nc1cccc2c1N(C(=O)c1ccco1)CCC2)c1ccco1  -0.96%
2. O=C(N/N=C/c1cccc([N+](=O)[O-])c1)c1ccncc1  -0.83%
3. COc1cc2c(C(=O)N3CCN(C)CC3)c(CSc3ccccc3)n(C)c2cc1Br  -0.59%
4. Cc1ccc(-c2csc(N(Cc3ccco3)C(=O)c3cccs3)n2)cc1  -0.54%
5. CC1=NNC(=O)C1CC(=O)N/N=C/c1ccncc1 (stereo not given)  -0.36%
6. CCOC(=O)C1(CCOc2ccccc2)CCN(C(=O)c2cncs2)CC1  -0.01%
7. Cc1ccc(CNC(=O)c2cccnc2Cl)cc1  0.12%
8. Cc1cc(C)nc(-n2nc(C)cc2NC(=O)c2ccc(F)cc2F)n1  0.15%
9. COc1ccc(Nc2nc(NCc3ccco3)nc(N/N=C/c3ccccc3Cl)n2)cc1  0.33%
10. COc1ccc2nc(NC(=O)c3ccc(Br)s3)sc2c1  0.35%
11. CC(C)NC(=S)NN=C1CCCCCCCCCCC1  0.38%
12. CCN(CC)S(=O)(=O)c1ccc(Cl)c(NC(=O)c2ccncc2)c1  0.44%
13. CCOC(=O)c1cc(Sc2ccccc2N)cc(C(=O)OCC)n1  0.51%
14. COc1ccc2nc(Nc3nc4ccc(NC(C)=O)cc4s3)sc2c1  0.58%
15. COc1ccc(Nc2nc(-c3ccccc3)cs2)cc1  0.79%
16. CN1CCN(C2=NCCO2)CC1  1%
17. COc1ccc(-c2cc(C(=O)NC(Cc3c[nH]c4ccccc34)C(=O)O)c(C)o2)cc1OC (stereo not given)  1.33%
18. CCOc1ccc(NC(=O)c2ccc(CSc3nnnn3C)cc2)cc1  1.6%
19. COc1ccc(-c2csc(Nc3ccccn3)n2)cc1  1.69%

In the case of COc1ccc2nc(NC(=O)NC3CCCCC3)sc2c1, the viability rescue is reported as 85.7% (active).
In the case of COc1cc(OC)c(OC)cc1/C=N/Nc1ncnc2c1[nH]c1ccc(C)cc12, the viability rescue is reported as 78.9% (active).
With Cc1cc(C)nc(-n2nc(C)cc2NC(=O)c2ccc(Br)o2)n1 the viability rescue was 82.2% [with zVAD 20 µM] (active).
In the case of COc1ccc(-c2csc(Nc3ccc(O)cc3)n2)cc1, the viability rescue is reported as 93% (active).
For CCN(CC)S(=O)(=O)c1ccc(NC(=O)c2cccnc2Cl)c(NC(=O)c2cccnc2Cl)c1, the viability rescue was 82.2% (active).
With COc1ccc(-n2cnc3cc(NCc4ccco4)ccc32)cc1 the viability rescue was 79.9% (active).

In order of rising viability rescue:
1. Cc1nn(C)c(Oc2ccccc2)c1CCNS(=O)(=O)c1ccc(F)cc1  0.02% [with zVAD 20 µM]
2. Cc1ccc2[nH]c3c(=O)n(Cc4ccccn4)cnc3c2c1  0.13% [with zVAD 20 µM]
3. Cc1cccc(-n2nc3c(c2NC(=O)c2ccc(Br)o2)CSC3)c1C  0.18% [with zVAD 20 µM]
4. COc1ccc(Nc2nc(Cl)nc(NCc3ccco3)n2)cc1  0.2% [with zVAD 20 µM]
5. CC(C)OCCCNc1ncnc2c1[nH]c1ccc(F)cc12  4.34% [with zVAD 20 µM]
